Test results from PubChem BioAssay.
A number with no mark means an inactive call. The rule behind the calls is not given here.

target: Pantothenate synthetase (Mycobacterium tuberculosis (strain ATCC 25618 / H37Rv)) (UniProt P9WIL5); assay: Recombinant Mtb pantothenate synthetase (PanC) inhibitors, coupled enzyme, confirmatory (AID 375); conditions: coupled enzyme assay; at 10 µM, hits give high values;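 note: 0% = full reaction with vehicle and 100% = no enzyme background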
Sequence (P9WIL5 whole entry, looked up): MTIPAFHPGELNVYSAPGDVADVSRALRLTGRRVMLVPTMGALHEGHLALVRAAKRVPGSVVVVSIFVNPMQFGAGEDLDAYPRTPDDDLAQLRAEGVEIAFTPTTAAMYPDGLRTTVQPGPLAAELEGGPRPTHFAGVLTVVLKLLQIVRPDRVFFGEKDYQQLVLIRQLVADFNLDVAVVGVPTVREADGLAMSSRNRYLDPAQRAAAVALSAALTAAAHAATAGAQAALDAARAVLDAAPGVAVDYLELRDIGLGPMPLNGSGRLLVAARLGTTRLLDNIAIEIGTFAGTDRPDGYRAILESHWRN

SMILES | inhibition
COc1ccc(NC(=O)CC2Sc3ncnn3C2=O)cc1 (stereo not given) | 0%
Cc1ccc(C(C)n2cc(C(=O)NCCN3CCN(C)CC3)nn2)cc1 (stereo not given) | 0%
COc1ccc(C2C=C(c3ccccc3)Nc3ncnn32)cc1 (stereo not given) | 4%
Cc1cccc(-c2nnn(CC/C(N)=N/O)n2)c1 | 3%
Cc1ccc(S(=O)(=O)N2CCN(C(=O)CSC3CCCC3)CC2)c(C)c1 | 0%
Cc1cccc(OCC(=O)Nc2ccccc2N2CCN(C(=O)C(C)C)CC2)c1C | 5%
Cc1cc(NC(=O)CSc2nc(C3CC3)nc3sc4c(c23)CCC(C)C4)no1 (stereo not given) | 6%
CCc1nn(CC(=O)N2CCN(Cc3ccc4c(c3)OCO4)CC2)c(=O)c2cc3occc3n12 | 5%
CC(=O)OCC[N+](C)(C)C | 0%
CCN(CC(=O)Nc1ccc(S(N)(=O)=O)cc1)S(=O)(=O)c1cc(C)ccc1OC | 6%
CCNC(=O)CC1C(=O)N(c2ccccc2)C(=O)N1CCC(C)C (stereo not given) | 0%
CCOC(=O)c1ccc(NC(=O)Nc2ccn(C)n2)cc1 | 0%
Cc1nc(SCc2ccc(Br)cc2)[nH]c(=O)c1C | 0%
Cc1cccc(CC2CC(=O)N(c3ccccc3)C2=O)c1 (stereo not given) | 0%
O=C(C1CCCO1)N1CCN(S(=O)(=O)c2ccccc2)CC1 (stereo not given) | 0%
C#CCN1C(=O)C(O)(CC(=O)c2cc(OC)ccc2OC)c2ccccc21 (stereo not given) | 6%
Cc1cc(Br)ccc1NC(=O)CNC(=O)CSc1n[nH]c(N)n1 | 6%
Cc1ccc(S(=O)(=O)NCCC(=O)OCn2nnc3ccccc3c2=O)cc1 | 1%
Cc1nc2ccccc2n1CCC(=O)Nc1cccc(F)c1 | 4%
O=C(COC(=O)c1cnccn1)c1ccc(OC(=O)c2ccccc2)cc1 | 0%
